Measurements reported in PubChem BioAssay (Tox21).
Inconclusive results are not listed. Active and inactive are the calls of the source. Unless noted, the call rests on the fitted dose curve; in most records, active means well fitted curve in the direction sought with a large enough effect in the repeat runs; inconclusive means weak or mixed curves; inactive means no such curve, though single readings can be large; an effect the other way counts as inactive or inconclusive.

Experiments:
[1] = biological target: Thyrotropin receptor (Homo sapiens) (UniProt P16473); assay: qHTS assay to identify small molecule agonists of the thyroid stimulating hormone receptor (TSHR) signaling pathway (AID 1224843; calls by dose curve; further: nearly all actives have a fitted effect of over 45% in size)
Chain of Thyrotropin receptor (Homo sapiens) (P16473 whole entry, looked up): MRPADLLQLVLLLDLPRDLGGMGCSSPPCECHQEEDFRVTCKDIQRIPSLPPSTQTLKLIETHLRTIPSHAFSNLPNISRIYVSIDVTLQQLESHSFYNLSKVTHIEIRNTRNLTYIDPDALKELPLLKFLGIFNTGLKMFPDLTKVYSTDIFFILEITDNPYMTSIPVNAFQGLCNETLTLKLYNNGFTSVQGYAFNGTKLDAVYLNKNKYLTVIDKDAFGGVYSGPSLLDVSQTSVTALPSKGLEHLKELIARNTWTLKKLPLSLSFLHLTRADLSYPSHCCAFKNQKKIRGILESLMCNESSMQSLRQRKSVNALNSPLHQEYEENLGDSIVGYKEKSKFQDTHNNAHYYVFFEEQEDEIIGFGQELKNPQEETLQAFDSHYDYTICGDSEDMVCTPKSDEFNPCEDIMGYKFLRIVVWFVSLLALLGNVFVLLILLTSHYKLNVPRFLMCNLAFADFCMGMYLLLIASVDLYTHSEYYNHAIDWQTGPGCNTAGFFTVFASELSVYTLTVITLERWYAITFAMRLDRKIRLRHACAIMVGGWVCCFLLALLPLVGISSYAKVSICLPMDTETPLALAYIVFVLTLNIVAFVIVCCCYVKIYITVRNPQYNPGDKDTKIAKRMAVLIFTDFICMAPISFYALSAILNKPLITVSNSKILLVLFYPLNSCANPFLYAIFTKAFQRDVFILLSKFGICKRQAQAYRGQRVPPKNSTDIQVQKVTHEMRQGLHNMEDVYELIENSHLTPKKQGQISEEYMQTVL
Outline: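 HEK293 cells stably bearing the thyrotropin receptor were plated at 800 cells/well and challenged with compound (30 min, RT). Accumulated cAMP was quantified via cAMP-d2 competing for cryptate-tagged antibody.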

[2] = qHTS assay to identify small molecule agonists of the hypoxia (HIF-1) signaling pathway - cell viability counter screen (AID 1224844; calls by dose curve; further: nearly all actives have a fitted effect of over 50% in size)
Outline: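 HRE-bla ME-180 cells in medium with 0.5% dialyzed FBS were preincubated 5 hrs at 37C, exposed to compounds for 17 hrs, then viability was read as CellTiter-Glo luminescence after 30 min at room temperature, in the reporter wells.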

[3] = qHTS assay to identify small molecule agonists of H2AX (AID 1224845; active means well fitted activation curve with a large enough effect in the signal ratio in the repeat runs, not every such curve was filed as active; the % refers to the signal ratio)
Outline: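 Phospho-H2AX Ser139 measured by HTRF (ex 320 nm; em 665 and 620 nm) after 24 hr antibody incubation. Compounds, 15 concentrations, 0.76% DMSO, were applied to CHO-K1 cells for 3hr at 37C before lysis.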

[4] = qHTS assay to identify small molecule agonists of the hypoxia (HIF-1) signaling pathway (AID 1224846; active means well fitted activation curve with a large enough effect in the signal ratio in the repeat runs, not every such curve was filed as active; the % refers to the signal ratio)
Outline: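 HRE-bla ME-180 cells (beta-lactamase reporter under hypoxia response element) were plated at 2,000 cells/well in medium with 0.5% dialyzed FBS, rested 5 hrs, then given compounds in DMSO for 17 hrs at 37C, 5% CO2. Reporter induction was read with CCF4-AM FRET substrate.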

[5] = qHTS RealTime-Glo MT Cell Viability Assay in HepG2 cells - 24 hour (AID 1224867); further: nearly all actives have a fitted effect of over 50% in size
Outline: (§1)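 Viability was tracked continuously by NanoLuc luminescence from prosubstrate reduced by living HepG2 cells, at successive time points over 40 h of compound exposure. Cells with reagent were preincubated 5 h at 37 °C before compound addition.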

[6] = qHTS RealTime-Glo MT Cell Viability Assay in HEK293 cells - 32 hour (AID 1224868); further: top concentration of the series differs between compounds; nearly all actives have a fitted effect of over 50% in size
Outline: (§2)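 Viability tracked continuously by luminescence as live cells reduce a prosubstrate for NanoLuc; HEK293 cells preincubated 5 h, compound-treated at 37 C, and read at 0, 8, 16, 24, 32 and 40 h.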

[7] = A CellTox Green Cytotoxicity Assay to monitor cytotoxicity in HEK293 cells - 0 hour (AID 1224869); further: nearly all actives have a fitted effect of over 50% in size
Outline: (§3)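 HEK293 cells premixed with CellTox Green dye were seeded at 600 cells/well and left 5 h at 37 C/5% CO2 before pin transfer of 23 nL compound in DMSO. Fluorescence from dye bound to dead-cell DNA was read during 40 h treatment.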

[8] = qHTS RealTime-Glo MT Cell Viability Assay in HepG2 cells - 40 hour (AID 1224870); further: nearly all actives have a fitted effect of over 50% in size
Outline: (§4)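 Real-time viability: cells seeded at 600 per well together with NanoLuc and cell-permeant prosubstrate, compounds added after 5 h incubation. Luminescence tracked at 0, 8, 16, 24, 32 and 40 h of exposure.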

[9] = A CellTox Green Cytotoxicity Assay to monitor cytotoxicity in HEK293 cells - 40 hour (AID 1224871); further: nearly all actives have a fitted effect of over 45% in size; further: potency means the concentration at half of the fitted maximal effect
Outline: as §3

[10] = qHTS RealTime-Glo MT Cell Viability Assay in HEK293 cells - 16 hour (AID 1224872)
Outline: as §2

[11] = qHTS RealTime-Glo MT Cell Viability Assay in HepG2 cells - 8 hour (AID 1224873); further: nearly all actives have a fitted effect of over 55% in size
Outline: as §4

[12] = qHTS RealTime-Glo MT Cell Viability Assay in HEK293 cells - 40 hour (AID 1224874); conditions: RealTime-Glo luminescence; max response: active compounds read low; further: nearly all actives have a fitted effect of over 50% in size
Outline: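 HEK293 cells mixed with RealTime-Glo reagents (NanoLuc plus cell-permeant prosubstrate) at 600 cells/well, preincubated 5 h at 37 C/5% CO2, then given 23 nL compound in DMSO. Nonlytic luminescence from viable cells was read at 0, 8, 16, 24, 32 and 40 h.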

[13] = A CellTox Green Cytotoxicity Assay to monitor cytotoxicity in HEK293 cells - 24 hour (AID 1224875); further: nearly all actives have a fitted effect of over 45% in size
Outline: as §3

[14] = A CellTox Green Cytotoxicity Assay to monitor cytotoxicity in HepG2 cells - 16 hour (AID 1224876); further: nearly all actives have a fitted effect of over 45% in size; further: potency means the concentration at half of the fitted maximal effect
Outline: (§5)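 HepG2 cells were seeded together with the CellTox Green dye at 600 cells/well, left 5 h at 37 C/5% CO2, then given compounds in DMSO. Fluorescence from dye bound to dead-cell DNA was read repeatedly over 40 h of treatment at 37 C.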

[15] = qHTS RealTime-Glo MT Cell Viability Assay in HepG2 cells - 32 hour (AID 1224877); further: nearly all actives have a fitted effect of over 55% in size
Outline: as §1

[16] = A CellTox Green Cytotoxicity Assay to monitor cytotoxicity in HepG2 cells - 24 hour (AID 1224878); further: nearly all actives have a fitted effect of over 45% in size; further: potency means the concentration at half of the fitted maximal effect
Outline: as §5

[17] = A CellTox Green Cytotoxicity Assay to monitor cytotoxicity in HepG2 cells - 40 hour (AID 1224879); further: nearly all actives have a fitted effect of over 40% in size; further: potency means the concentration at half of the fitted maximal effect
Outline: as §5

[18] = qHTS assay to identify small molecule agonists of H2AX - cell viability counter screen (AID 1224847; calls by dose curve;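 further: wild-type CHO-K1 cells; top concentration of the series differs between compounds; nearly all actives have a fitted effect of over 30% in size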)
Outline: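 For this counter screen, overnight-attached CHO-K1 cells received test compounds (15 concentrations, 0.76% DMSO final); 3 hr later at 37C, CellTiter-Glo reagent was added and luminescence recorded after 30 min at room temperature.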

[19] = qHTS assay to identify small molecule antagonists of the estrogen related receptor (ERR) signaling pathway from Tox21 library (AID 1224848); further: nearly all actives have a fitted effect of over 50% in size
Outline: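 Reading was by luminescence 30 min after ONE-Glo addition. Before that, ERR cells at 2,000 per well had rested 6 h at 37 C/5% CO2 and then received pin-tooled compounds in DMSO for 18 h at 37 C.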

[20] = qHTS assay to identify small molecule agonists of the estrogen related receptor (ERR) signaling pathway from Tox21 library (AID 1224849; calls by dose curve; further: nearly all actives have a fitted effect of over 15% in size); conditions: ERR reporter cell line, ONE-Glo luciferase, 18 h; at 92.4 µM (top of the series) unless noted
Outline: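 ERR reporter cell line (NTP) seeded, rested 6 h at 37 C/5% CO2, then pinned with Tox21 compounds in DMSO. After 18 h at 37 C, ONE-Glo luciferase luminescence was read following 30 min at room temperature.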
On the % scale 0 is the no-effect control and ±100 the full control effect.

CC(C)=CCC[C@](C)(O)[C@@H]1CC=C(C)CC1
active: Potency [9] 49 µM | Potency [14] 43.6 µM | Potency [16] 43.6 µM | Potency [17] 49 µM
inactive: Potency [1] | Potency [2] | Potency [3] | outcome [4] | Potency [5] | Potency [6] | Potency [7] | Potency [8] | Potency [10] | outcome [11] | max response [12] -6.23% | Potency [13] | Potency [15]

CCC/C=C/CO
inactive: Potency [1] | Potency [2] | Potency [3] | Potency [18] | Potency [5] | Potency [6] | Potency [7] | Potency [8] | Potency [9] | Potency [10] | outcome [11] | max response [12] 0.426% | Potency [13] | Potency [14] | Potency [15] | Potency [16] | Potency [17]

CC(=O)O[C@H]1CC[C@@]2(C)C(=CC[C@@H]3[C@@H]2CC[C@]2(C)C(C(C)=O)=CC[C@@H]32)C1
inactive: Potency [1] | Potency [2] | Potency [3] | outcome [4] | Potency [5] | Potency [7] | Potency [8] | Potency [9] | Potency [10] | outcome [11] | max response [12] -20.5% | Potency [13] | Potency [14] | Potency [15] | Potency [16] | Potency [17]

CCN(CC)CCOc1ccc(Cc2ccccc2)cc1
active: Potency [17] 26.8 µM
inactive: Potency [1] | Potency [2] | Potency [3] | outcome [4] | Potency [18] | Potency [5] | Potency [7] | Potency [8] | Potency [10] | outcome [11] | Potency [13] | Potency [15]

CCOc1ccc(NS(=O)(=O)c2ccc(N)cc2)nn1
inactive: Potency [1] | Potency [2] | Potency [3] | outcome [4] | Potency [18] | Potency [5] | Potency [7] | Potency [8] | outcome [11] | Potency [13] | Potency [14] | Potency [15] | Potency [16] | Potency [17]

C[C@]12C(=O)OC(=O)[C@H]1[C@H]1C=C[C@@H]2C1
inactive: Potency [1] | Potency [2] | Potency [3] | Potency [18] | Potency [19] | activity change, positive = activation [20] 0.566% | Potency [5] | Potency [6] | Potency [7] | Potency [8] | Potency [9] | Potency [10] | outcome [11] | max response [12] 10.7% | Potency [13] | Potency [14] | Potency [15] | Potency [16] | Potency [17]

Cc1cc2nc(N)sc2cc1C
inactive: Potency [1] | Potency [2] | Potency [3] | outcome [4] | Potency [5] | Potency [6] | Potency [8] | Potency [9] | Potency [10] | outcome [11] | max response [12] -0.484% | Potency [13] | Potency [14] | Potency [15] | Potency [16] | Potency [17]

CS(=O)(=O)c1ccc([C@@H](O)[C@@H](CF)NC(=O)C(Cl)Cl)cc1
inactive: Potency [1] | Potency [2] | Potency [3] | outcome [4] | Potency [18] | Potency [5] | Potency [6] | Potency [8] | Potency [10] | outcome [11] | max response [12] 11.3% | Potency [13] | Potency [14] | Potency [15] | Potency [17]

CN1CCC[C@@H]1Cc1c[nH]c2ccc(CCS(=O)(=O)c3ccccc3)cc12
inactive: Potency [1] | Potency [2] | Potency [3] | outcome [4] | Potency [19] | activity change, positive = activation [20] -4.97% [at 42.5 µM] | Potency [5] | Potency [6] | Potency [7] | Potency [8] | Potency [10] | outcome [11] | max response [12] 3.35% | Potency [13] | Potency [14] | Potency [15] | Potency [16] | Potency [17]

Cc1ccsc1C(=CCCN1CCC[C@@H](C(=O)O)C1)c1sccc1C
inactive: Potency [1] | Potency [2] | outcome [4] | Potency [18] | Potency [5] | Potency [6] | Potency [7] | Potency [8] | Potency [9] | Potency [10] | outcome [11] | max response [12] 2.02% | Potency [13] | Potency [14] | Potency [15] | Potency [16] | Potency [17]

N#CSCC(=O)O
inactive: Potency [1] | Potency [2] | outcome [4] | Potency [18] | Potency [19] | activity change, positive = activation [20] 4.98% [at 42.5 µM] | Potency [5] | Potency [6] | Potency [7] | Potency [8] | Potency [10] | outcome [11] | max response [12] 0.0274% | Potency [13] | Potency [14] | Potency [15] | Potency [16] | Potency [17]

OC[C@H]1O[C@@H](O[C@H]2[C@H](O)[C@@H](O)[C@H](O)O[C@@H]2CO)[C@H](O)[C@@H](O)[C@H]1O
inactive: Potency [1] | Potency [2] | outcome [4] | Potency [18] | Potency [19] | activity change, positive = activation [20] 4.49% | Potency [5] | Potency [6] | Potency [7] | Potency [8] | Potency [9] | Potency [10] | outcome [11] | max response [12] 0.3% | Potency [13] | Potency [14] | Potency [15] | Potency [16] | Potency [17]

CC1=NN(c2cc(Cl)c(S(=O)(=O)O)cc2Cl)C(=O)C1N=Nc1ccc(S(=O)(=O)O)cc1 (configuration not stated)
inactive: Potency [1] | Potency [2] | outcome [4] | Potency [18] | Potency [5] | Potency [6] | Potency [7] | Potency [8] | Potency [9] | Potency [10] | outcome [11] | max response [12] 4.23% | Potency [13] | Potency [15]

Cc1c(-c2ccccc2)oc2c(C(=O)OCCN3CCCCC3)cccc2c1=O
inactive: Potency [1] | Potency [2] | Potency [3] | Potency [18] | Potency [5] | Potency [7] | Potency [8] | Potency [9] | outcome [11] | Potency [13] | Potency [14] | Potency [15] | Potency [16] | Potency [17]
